{"source": "the supplement of paper PMC13380429", "test_system": "Vero E6 infected with SARS-CoV-2", "assay": "inhibition of SARS-CoV-2 cytopathic effect; higher = more antiviral protection, active = above 15", "details": "48 h", "note": "Unmarked numbers belong to inactive results.", "data": [{"smiles": "O=C(O)CCc1c[nH]c2ccccc12", "values": [{"measurement": "inhibition of SARS-CoV-2 cytopathic effect", "setting": "1 nM", "result": 0.05, "unit": "%"}, {"measurement": "inhibition of SARS-CoV-2 cytopathic effect", "setting": "8.33 nM", "result": -0.38, "unit": "%"}, {"measurement": "inhibition of SARS-CoV-2 cytopathic effect", "setting": "100 nM", "result": -1.18, "unit": "%"}, {"measurement": "inhibition of SARS-CoV-2 cytopathic effect", "setting": "833.33 nM", "result": -0.72, "unit": "%"}, {"measurement": "inhibition of SARS-CoV-2 cytopathic effect", "setting": "10000 nM", "result": -0.06, "unit": "%"}]}, {"smiles": "CCSc1ccc2c(c1)N(CCCN1CCN(C)CC1)c1ccccc1S2", "note": "[thiethylperazine]", "values": [{"measurement": "inhibition of SARS-CoV-2 cytopathic effect", "setting": "1 nM", "result": -3.78, "unit": "%"}, {"measurement": "inhibition of SARS-CoV-2 cytopathic effect", "setting": "8.33 nM", "result": -1.48, "unit": "%"}, {"measurement": "inhibition of SARS-CoV-2 cytopathic effect", "setting": "100 nM", "result": -1.97, "unit": "%"}, {"measurement": "inhibition of SARS-CoV-2 cytopathic effect", "setting": "833.33 nM", "result": -4.23, "unit": "%"}, {"measurement": "inhibition of SARS-CoV-2 cytopathic effect", "setting": "10000 nM", "result": "22.5% (active)"}]}, {"smiles": "CN(C)C[C@H](O)Cn1c2ccc(Br)cc2c2cc(Br)ccc21", "note": "(racemic) [wiskostatin]", "values": [{"measurement": "inhibition of SARS-CoV-2 cytopathic effect", "setting": "1 nM", "result": -2.04, "unit": "%"}, {"measurement": "inhibition of SARS-CoV-2 cytopathic effect", "setting": "8.33 nM", "result": -1.61, "unit": "%"}, {"measurement": "inhibition of SARS-CoV-2 cytopathic effect", "setting": "100 nM", "result": 0.88, "unit": "%"}, {"measurement": "inhibition of SARS-CoV-2 cytopathic effect", "setting": "833.33 nM", "result": -1.26, "unit": "%"}, {"measurement": "inhibition of SARS-CoV-2 cytopathic effect", "setting": "10000 nM", "result": "57.3% (active)"}]}, {"smiles": "COc1ccc(CCc2nc3cc(-c4c(C)noc4C)ccc3n2C[C@H](C)N2CCOCC2)cc1Cl", "values": [{"measurement": "inhibition of SARS-CoV-2 cytopathic effect", "setting": "1 nM", "result": 0.67, "unit": "%"}, {"measurement": "inhibition of SARS-CoV-2 cytopathic effect", "setting": "8.33 nM", "result": 1.61, "unit": "%"}, {"measurement": "inhibition of SARS-CoV-2 cytopathic effect", "setting": "100 nM", "result": 0.26, "unit": "%"}, {"measurement": "inhibition of SARS-CoV-2 cytopathic effect", "setting": "833.33 nM", "result": -1.13, "unit": "%"}, {"measurement": "inhibition of SARS-CoV-2 cytopathic effect", "setting": "10000 nM", "result": 5.31, "unit": "%"}]}, {"smiles": "O=C(O)C1(C(=O)O)CCC1.[NH2-].[NH2-].[Pt+2]", "note": "[carboplatin]", "values": [{"measurement": "inhibition of SARS-CoV-2 cytopathic effect", "setting": "1 nM", "result": 2.35, "unit": "%"}, {"measurement": "inhibition of SARS-CoV-2 cytopathic effect", "setting": "8.33 nM", "result": 3.65, "unit": "%"}, {"measurement": "inhibition of SARS-CoV-2 cytopathic effect", "setting": "100 nM", "result": 4.49, "unit": "%"}, {"measurement": "inhibition of SARS-CoV-2 cytopathic effect", "setting": "833.33 nM", "result": 9.87, "unit": "%"}, {"measurement": "inhibition of SARS-CoV-2 cytopathic effect", "setting": "10000 nM", "result": 4.39, "unit": "%"}]}, {"smiles": "C=C1C[C@]23C[C@@]1(O)CC[C@H]2[C@@]12C=C[C@H](O)[C@@](C)(C(=O)O1)[C@H]2[C@@H]3C(=O)O", "values": [{"measurement": "inhibition of SARS-CoV-2 cytopathic effect", "setting": "1 nM", "result": 0.13, "unit": "%"}, {"measurement": "inhibition of SARS-CoV-2 cytopathic effect", "setting": "8.33 nM", "result": 0.82, "unit": "%"}, {"measurement": "inhibition of SARS-CoV-2 cytopathic effect", "setting": "100 nM", "result": 1.4, "unit": "%"}, {"measurement": "inhibition of SARS-CoV-2 cytopathic effect", "setting": "833.33 nM", "result": 2.17, "unit": "%"}, {"measurement": "inhibition of SARS-CoV-2 cytopathic effect", "setting": "10000 nM", "result": -0.14, "unit": "%"}]}, {"smiles": "O=C1NC(O)CCN1[C@@H]1O[C@H](CO)[C@@H](O)[C@H]1O", "note": "(stereo not given in full) [tetrahydrouridine]", "values": [{"measurement": "inhibition of SARS-CoV-2 cytopathic effect", "setting": "1 nM", "result": 2.54, "unit": "%"}, {"measurement": "inhibition of SARS-CoV-2 cytopathic effect", "setting": "8.33 nM", "result": 1.19, "unit": "%"}, {"measurement": "inhibition of SARS-CoV-2 cytopathic effect", "setting": "100 nM", "result": 0.47, "unit": "%"}, {"measurement": "inhibition of SARS-CoV-2 cytopathic effect", "setting": "833.33 nM", "result": -0.67, "unit": "%"}, {"measurement": "inhibition of SARS-CoV-2 cytopathic effect", "setting": "10000 nM", "result": -0.83, "unit": "%"}]}, {"smiles": "CCN(CC)CCCCNc1ncc2cc(-c3c(Cl)cccc3Cl)c(NC(=O)NC(C)(C)C)nc2n1", "values": [{"measurement": "inhibition of SARS-CoV-2 cytopathic effect", "setting": "1 nM", "result": -1.36, "unit": "%"}, {"measurement": "inhibition of SARS-CoV-2 cytopathic effect", "setting": "8.33 nM", "result": -1.31, "unit": "%"}, {"measurement": "inhibition of SARS-CoV-2 cytopathic effect", "setting": "100 nM", "result": 2.1, "unit": "%"}, {"measurement": "inhibition of SARS-CoV-2 cytopathic effect", "setting": "833.33 nM", "result": -1.78, "unit": "%"}, {"measurement": "inhibition of SARS-CoV-2 cytopathic effect", "setting": "10000 nM", "result": 13.4, "unit": "%"}]}]}
